Screening data from PubChem BioAssay.
Most compounds without a hit are left out; they make up all but 7.8% or so of the library.
Shh pathway inh: blocks Sonic Hedgehog signaling. 2.1% of 22,000 active. inhibition, % (test concentration not listed). AID 2313. Shh-LIGHT2 Gli-luciferase reporter, 30 h;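 active means mean inhibition across valid replicates above about 65%, limit read from the data; inconclusive means mean under the limit, yet half or more replicates past it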;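 further: pathway switched on by Shh-conditioned medium diluted 1 in 25 in low serum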
MITF inhib: blocks MITF activity; TRPM1 promoter luciferase, luminescence, 24 h; inhibition, % (test concentration not listed); 0.28% of 37,000 active; AID 2240; in the data active means inhibition above about 85%; inconclusive means no clear call, values can overlap the other calls; inactive means below about 68%;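 further: human melanocyte line stably carrying TRPM1 promoter luciferase reporter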
NOMO-1 viab: STK33 inhibitor candidate reducing NOMO-1 cell viability; NOMO-1 AML viability, CellTiter-Glo luminescence, 72 h; inhibition, % (concentration not given with the values); 7.5% of 37,000 active; in the data active means inhibition above about 80%; inconclusive means no clear call, values can overlap the other calls
Each line names hits and unclear results; the compound was inactive in the other large screens.

CSc1nc(SCC(=O)N(c2ccccc2)c2ccccc2)c2c3c(sc2n1)CCC3	none (no result: Shh pathway inh)
CC1=CC(C)(C)N(S(=O)(=O)c2ccc(C)cc2)c2ccccc21	Shh pathway inh 68, NOMO-1 viab 111
COc1cc(NC(=O)COc2ccc(I)cc2)c(C(=O)O)cc1OC	none (no result: Shh pathway inh)
Cc1oc2c(c1C(=O)NCCc1ccccc1)C(=O)c1ccccc1C2=O	none
C[C@@H]1CN([C@@H](C)CO)C(=O)c2cc(NC(=O)Nc3ccc(F)cc3)ccc2O[C@H]1CN(C)Cc1ccc2c(c1)OCO2	none (no result: Shh pathway inh)
CN(C)/C=C/C(=O)c1ccsc1	none (no result: Shh pathway inh)
Cc1ccc(S(=O)(=O)N(C)C[C@@H]2Oc3c(NC(=O)C4CCCCC4)cccc3C(=O)N([C@@H](C)CO)C[C@H]2C)cc1	none
COc1ccc(S(=O)(=O)Nc2cccc3c2O[C@@H](CN(C)C(=O)NC2CCCCC2)[C@@H](C)CN([C@H](C)CO)C3=O)cc1	Shh pathway inh 66, NOMO-1 viab 114
C[C@@H]1CN([C@H](C)CO)C(=O)Cc2cc(NC(=O)Nc3ccc(C(F)(F)F)cc3)ccc2O[C@H]1CN(C)Cc1ccc(C(=O)Nc2ccccc2N)cc1	none (no result: Shh pathway inh)
C[C@@H]1CN([C@@H](C)CO)C(=O)c2cc(NS(=O)(=O)c3ccc(F)cc3)ccc2O[C@H]1CN(C)Cc1ccc(-c2ccccc2)cc1	NOMO-1 viab 107
C[C@H](CO)N1C[C@H](C)[C@H](CN(C)C(=O)Nc2ccc(F)cc2)Oc2c(NC(=O)CCCCCC(=O)Nc3ccccc3N)cccc2C1=O	none (no result: Shh pathway inh)
CCn1c(SCc2nc3ccccc3c(=O)[nH]2)nnc1-c1ccccc1C	none (no result: Shh pathway inh)
COc1ccc(OC)c(S(=O)(=O)Nc2ccc(NC(C)=O)cc2)c1	none (no result: Shh pathway inh)
C[C@@H]1CN([C@H](C)CO)C(=O)c2cccc(NS(=O)(=O)c3ccc(Cl)cc3)c2O[C@@H]1CN(C)C(=O)Nc1ccc(C(F)(F)F)cc1	none
C[C@H](CO)N1C[C@H](C)[C@@H](CN(C)C(=O)Nc2ccc(C(F)(F)F)cc2)Oc2c(NC(=O)Nc3cccc4ccccc34)cccc2C1=O	NOMO-1 viab 99.9
Cc1ccc(S(=O)(=O)Nc2ccc3c(c2)C(=O)N([C@H](C)CO)C[C@H](C)[C@@H](CN(C)Cc2ccc(-c4ccccc4)cc2)O3)cc1	none (no result: Shh pathway inh)
C[C@@H]1CN([C@H](C)CO)C(=O)Cc2cc(NC(=O)NC3CCCCC3)ccc2O[C@H]1CN(C)Cc1ccc(C(=O)Nc2ccccc2N)cc1	none (no result: Shh pathway inh)
C[C@H]1CN([C@@H](C)CO)C(=O)c2cc(NS(=O)(=O)c3ccc(F)cc3)ccc2O[C@@H]1CN(C)Cc1ccc2c(c1)OCO2	none (no result: Shh pathway inh)
C[C@H]1CN([C@@H](C)CO)C(=O)c2cc(NC(=O)Nc3ccc(C(F)(F)F)cc3)ccc2O[C@H]1CN(C)CC1CCCCC1	NOMO-1 viab 105
CCOC(=O)CSc1nc2c(c(=O)n1-c1ccccc1OC)C1(CCCC1)Cc1ccccc1-2	none (no result: Shh pathway inh)
O=C(Cn1c(S(=O)(=O)Cc2ccccc2)nc2ccccc21)N1CCOCC1	none (no result: Shh pathway inh)
COc1cc(/C(C)=C/C(C)(O)C(C)O)oc(=O)c1C (stereo unspecified)	none
O=C(Cn1cnc2ccccc2c1=O)Nc1ccc(I)cc1	none (no result: Shh pathway inh)
CCOc1c(OC)cccc1C1C(C(=O)Nc2ccccc2OC)=C(C)Nc2ncnn21 (stereo unspecified)	none (no result: Shh pathway inh)
O=C(COC(=O)c1ccc(N2C(=O)c3ccccc3C2=O)cc1)c1ccccc1	none
C[C@@H]1CN([C@@H](C)CO)C(=O)Cc2cc(NC(=O)Nc3ccc(C(F)(F)F)cc3)ccc2O[C@@H]1CN(C)CC1CCCCC1	NOMO-1 viab 104
CSC1=N/C(=C\c2ccccc2C)C(=O)S1	none
CC(C)NC(=O)N(C)C[C@H]1Oc2c(NC(=O)Nc3ccc(C(F)(F)F)cc3)cccc2C(=O)N([C@H](C)CO)C[C@H]1C	NOMO-1 viab 115
C[C@@H]1CN([C@@H](C)CO)C(=O)c2cc(NS(=O)(=O)c3ccc(F)cc3)ccc2O[C@H]1CN(C)Cc1ccccc1	none (no result: Shh pathway inh)
Cc1ccc(S(=O)(=O)N(C)C[C@@H]2Oc3c(NC(=O)C4CCCCC4)cccc3C(=O)N([C@@H](C)CO)C[C@@H]2C)cc1	Shh pathway inh 104
C[C@@H]1CN([C@@H](C)CO)C(=O)Cc2cc(NC(=O)C3CC3)ccc2O[C@@H]1CN(C)Cc1ccc(C(=O)Nc2ccccc2N)cc1	NOMO-1 viab 82 (no result: Shh pathway inh)
C[C@@H]1CN([C@H](C)CO)C(=O)c2cccc(NC(=O)Nc3ccc(C(F)(F)F)cc3)c2O[C@@H]1CN(C)S(=O)(=O)c1ccc(Cl)cc1	NOMO-1 viab 117
O=C(Cn1cnc2sc3c(c2c1=O)CCCC3)Nc1ccccc1Br	none (no result: Shh pathway inh)
COc1cccc(-n2nnnc2SCC(=O)Nc2c(C)cc(C)cc2C)c1	none (no result: Shh pathway inh)
COc1ccc(S(=O)(=O)Nc2cccc3c2O[C@@H](CN(C)C(=O)Nc2ccc(F)cc2)[C@@H](C)CN([C@H](C)CO)C3=O)cc1	NOMO-1 viab 111
O=C(CSc1nnnn1-c1ccccc1)Nc1cccc(Br)c1	none (no result: Shh pathway inh)
Nc1ccc(Br)cc1C(O)c1ccccc1 (stereo unspecified)	none (no result: Shh pathway inh)
C[C@@H]1CN([C@@H](C)CO)C(=O)c2cc(NC(=O)C3CCCCC3)ccc2O[C@@H]1CN(C)Cc1ccc2c(c1)OCO2	none
Cn1nnnc1SCC(=O)Nc1cccc(Cl)c1	none (no result: Shh pathway inh)
COC(=O)c1ccccc1NC(=O)CSc1nc2cc3ccccc3cc2[nH]1	none (no result: Shh pathway inh)
C[C@@H]1CN([C@H](C)CO)C(=O)c2cc(NC(=O)Nc3ccc(F)cc3)ccc2O[C@@H]1CN(C)Cc1ccc(-c2ccccc2)cc1	NOMO-1 viab 92
COc1ccc(C(C)NC(=O)c2cc(-c3ccccn3)nc3ccc(Br)cc23)cc1OC (stereo unspecified)	NOMO-1 viab 90 (no result: Shh pathway inh)
COc1c(C=O)c(O)cc2c1C(=O)c1ccccc1C2=O	NOMO-1 viab 96
C[C@H](CO)N1C[C@H](C)[C@@H](CN(C)Cc2ccc(Oc3ccccc3)cc2)Oc2ccc(NC(=O)Nc3ccc(F)cc3)cc2C1=O	none
C[C@@H]1CCCCO[C@H](CN(C)Cc2ccc3c(c2)OCO3)[C@@H](C)CN([C@H](C)CO)C(=O)c2cc(NS(=O)(=O)c3ccc(Cl)cc3)ccc2O1	NOMO-1 viab 87
C[C@H]1CN([C@@H](C)CO)C(=O)c2cc(NC(=O)C3CCCCC3)ccc2O[C@H]1CN(C)Cc1ccc2c(c1)OCO2	NOMO-1 viab 91.7 (no result: Shh pathway inh)
C[C@H](CO)N1C[C@H](C)[C@H](CN(C)Cc2ccc(C(=O)Nc3ccccc3N)cc2)Oc2c(NC(=O)Nc3ccc(F)cc3)cccc2C1=O	NOMO-1 viab 97 (no result: Shh pathway inh)
CCn1c(SCC(=O)Nc2cccc(C(C)=O)c2)nnc1-c1ccncc1	none (no result: Shh pathway inh)
COc1ccccc1OCC(=O)Nc1cccc(-c2nnc(-c3ccccc3)o2)c1	none (no result: Shh pathway inh)
CCc1ccc(NC(=O)CSc2nnc(C)n2-c2ccccc2)cc1	none (no result: Shh pathway inh)
C[C@@H]1CN([C@H](C)CO)C(=O)c2cccc(NC(=O)Nc3ccc(C(F)(F)F)cc3)c2O[C@@H]1CN(C)CC1CC1	none
C[C@H]1CN([C@@H](C)CO)C(=O)c2cccc(NC(=O)Nc3ccccc3)c2O[C@@H]1CN(C)C(=O)Nc1ccc(C(F)(F)F)cc1	none
C[C@H](CO)N1C[C@H](C)[C@H](CN(C)Cc2ccc(Oc3ccccc3)cc2)Oc2c(NC(=O)c3ccc(-c4nccs4)cc3)cccc2C1=O	NOMO-1 viab 112
COC(=O)c1cc(Br)ccc1NC(=O)COc1ccc(Cl)cc1C	none (no result: Shh pathway inh)
C[C@@H]1CN([C@@H](C)CO)C(=O)c2cc(NS(=O)(=O)c3ccccc3)ccc2O[C@@H]1CN(C)Cc1ccc(C(F)(F)F)cc1	none
C[C@@H]1CN([C@@H](C)CO)C(=O)Cc2cc(NC(=O)Cc3ccccc3)ccc2O[C@@H]1CN(C)Cc1ccc(C(F)(F)F)cc1	none
CCNC(=O)c1c(NC(=O)C(C)Oc2ccccc2F)sc2c1CCCC2 (stereo unspecified)	none (no result: Shh pathway inh)
COc1ccc(NC(=O)N(C)C[C@H]2Oc3c(NC(=O)Nc4ccc(C(F)(F)F)cc4)cccc3C(=O)N([C@H](C)CO)C[C@@H]2C)cc1	NOMO-1 viab 103
C[C@H](CO)N1C[C@H](C)[C@@H](CN(C)Cc2ccc(Cl)c(Cl)c2)Oc2ccc(NC(=O)Nc3cccc4ccccc34)cc2C1=O	NOMO-1 viab 112 (no result: Shh pathway inh)
COC(=O)c1cc(NC(=S)NCc2cccnc2)cc(C(=O)OC)c1	NOMO-1 viab 106 (no result: Shh pathway inh)
C[C@@H]1CN([C@H](C)CO)C(=O)Cc2cc(NS(=O)(=O)c3ccc(Cl)cc3)ccc2O[C@H]1CN(C)Cc1ccc(-c2ccccc2)cc1	none
C[C@H]1CN([C@@H](C)CO)C(=O)c2cc(NC(=O)Nc3ccc(F)cc3)ccc2O[C@@H]1CN(C)Cc1ccc(C(F)(F)F)cc1	none
C[C@@H]1CN([C@H](C)CO)C(=O)c2cc(NC(=O)Nc3ccc4c(c3)OCO4)ccc2O[C@@H]1CN(C)Cc1ccc(Oc2ccccc2)cc1	Shh pathway inh 92
